Results published in PubChem BioAssay (Tox21).
Results filed as inconclusive are left out. Calls of active or inactive are those of the source. Unless noted, calls come from the whole dose curve; as a rule, active = well fitted curve in the direction sought with a large enough effect in the repeat runs; inconclusive = weak or mixed curves; inactive = no such curve, though single readings can be large; an effect the other way counts as inactive or inconclusive.

Tests used:
[1] = qHTS assay to identify small molecule agonists of the sonic hedgehog signaling (Shh) pathway (AID 1259368; calls by dose curve;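 note: NIH/3T3-derived 3T3Gli1-Luc cells carrying a stable Gli1-driven firefly luciferase reporter; series mostly up to about 92 µM; nearly all actives have a fitted effect of over 15% in size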)
Outline: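 NIH/3T3-derived 3T3Gli1-Luc cells with stably integrated Gli1-driven firefly luciferase, 2,000 cells/well, compounds added after 4 hr. Incubated 24 hr at 37C, 5% CO2; luminescence read after 30 min with luciferase reagent at room temperature.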

[2] = target: Estrogen receptor beta (Homo sapiens) (UniProt Q92731); experiment: qHTS assay to identify small molecule agonists of the estrogen receptor beta (ER-beta) signaling pathway (AID 1259377; active = well fitted activation curve with a large enough effect in the signal ratio in the repeat runs, not every such curve was filed as active; the % refers to the signal ratio)
Outline: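 In HEK293T cells bearing a UAS-beta-lactamase reporter under ER-beta control, DMSO-delivered compounds were incubated for 16 hr at 37C. Activity was detected as fluorescence 2 hours after LiveBLAzer B/G FRET substrate addition.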

[3] = qHTS assay to identify small molecule agonists of the androgen receptor (AR) signaling pathway in the presence of an antagonist - cell viability counter screen (AID 1259379);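 note: MDA-kb2 human breast cancer cells carrying an MMTV luciferase reporter; series mostly up to about 92 µM; nearly all actives have a fitted effect of over 25% in size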
Outline: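 MDA-kb2 cells (MMTV-luciferase, AR/GR), 3,000/well, 5 h attachment, then 3.0 µM nilutamide (final) and compounds at 15 concentrations. Viability by CellTiter-Fluor fluorescence after 16 h at 37 °C, 0% CO2, in the reporter wells.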

[4] = qHTS assay to identify small molecule antagonists of the estrogen receptor beta (ER-beta) signaling pathway - cell viability counter screen (AID 1259382);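 note: HEK293T cells carrying ER-beta-UAS-bla reporter stimulated with estradiol; series mostly up to about 92 µM; nearly all actives have a fitted effect of over 55% in size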
Outline: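 ER-beta-UAS-bla HEK293T cells in 2% charcoal-stripped FBS medium, treated with compound plus 1 nM 17-beta-estradiol for 16 h at 37C. Viability read by CellTiter-Glo luminescence after 30 min at room temperature in the same wells.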

[5] = target: Estrogen receptor (Homo sapiens) (UniProt P03372); experiment: qHTS assay to identify small molecule agonists of the estrogen receptor alpha (ER-alpha) signaling pathway in the presence of an antagonist (AID 1259383; calls by dose curve; note: top concentration of the series differs between compounds; nearly all actives have a fitted effect of over 15% in size)
Outline: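 VM7Luc4E2 cells express endogenous full-length ER-alpha with an ERE-luciferase reporter and were hormone-deprived for 5 days. Compounds at 15 concentrations were added with 10.0nM ICI-182,780 for 22hr at 37C. Luminescence was read with ONE-Glo.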

[6] = qHTS assay to identify small molecule agonists or antagonists of the thyroid stimulating hormone receptor (TSHR) signaling pathway - wild type cell line counter screen (AID 1259384; calls by dose curve)
Outline: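 Counter screen in untransfected Hek293: compounds (15-point titration, triplicate) plus phosphodiesterase inhibitor Ro20-1724 added after 18 h plating; 30 min RT. Intracellular cAMP via competitive d2/cryptate immunoassay, 1 h incubation.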

[7] = target: Thyrotropin receptor (Homo sapiens) (UniProt P16473); experiment: qHTS assay to identify small molecule antagonists of the thyroid stimulating hormone receptor (TSHR) signaling pathway (AID 1259385; calls by dose curve; note: nearly all actives have a fitted effect of over 20% in size)
Outline: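 Antagonist mode: compound-treated TSHR-expressing HEK293 cells were stimulated with 1.5 ng/mL TSH (final) in presence of Ro20-1724 for 30 min at RT. HTRF cAMP detection after 1 h; each compound tested at 15 concentrations, triplicate.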

[8] = qHTS assay to identify small molecule agonists of the estrogen receptor alpha (ER-alpha) signaling pathway in the presence of an antagonist - cell viability counter screen (AID 1259386);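 note: series mostly up to about 92 µM; cells exposed to compounds for 22 h at 37 °C before the viability read; nearly all actives have a fitted effect of over 30% in size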
Outline: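 Cell viability in VM7Luc4E2 cells (endogenous full-length ER-alpha) measured by CellTiter-Fluor fluorescence in the same wells as the luciferase screen. Cells pre-cultured 5 days in charcoal-stripped serum, then treated 22 h with compounds at 15 concentrations plus 10.0nM ICI-182,780.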

[9] = target: Progesterone receptor (Homo sapiens) (UniProt P06401); experiment: qHTS assay to identify small molecule agonists of the progesterone receptor (PR) signaling pathway (AID 1346784; calls by dose curve; note: nearly all actives have a fitted effect of over 30% in size)
Outline: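 Using charcoal-stripped serum (2%) to limit endogenous steroids, PR-UAS-bla HEK 293T cells received compounds for 16 hr at 37C after 6 hr plating; beta-lactamase FRET fluorescence was recorded following 2 hr substrate loading at room temperature.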

[10] = qHTS assay to identify small molecule antagonists of the progesterone receptor (PR) signaling pathway - cell viability counter screen (AID 1346798); note: series mostly up to about 92 µM; nearly all actives have a fitted effect of over 50% in size
Outline: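 ATP content as viability readout: CellTiter-Glo luminescence, 30 min room temperature, in PR-UAS-bla HEK293T cells after 16 hr compound/R5020 treatment at 37C and 5% CO2.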

[11] = qHTS assay to identify small molecule agonists of the progesterone receptor (PR) signaling pathway - cell viability counter screen (AID 1346799; calls by dose curve; note: nearly all actives have a fitted effect of over 45% in size)
Outline: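 Cytotoxicity in PR-bla HEK293T cells: 16 h compound, 37C; CellTiter-Glo added post-FRET read; luminescence after 30 min RT.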

[12] = qHTS assay to identify small molecule antagonists of the TGF-beta/Smad signaling pathway - cell viability counter screen (AID 1346824); note: nearly all actives have a fitted effect of over 50% in size
Outline: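 Cytotoxicity counter-screen run in the same wells as the beta-lactamase Smad reporter read: CellTiter-Glo luminescence after 30 min at room temperature. HEK 293T SBE-bla cells had 5 hr compound exposure at 37 C with TGF-beta1 (0.25 ng/mL stock).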

[13] = qHTS assay to identify small molecule agonists of the TGF-beta/Smad signaling pathway - cell viability counter screen (AID 1346829); note: top concentration of the series differs between compounds; nearly all actives have a fitted effect of over 45% in size
Outline: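 CellTiter-Glo luminescence readout; SBE-bla HEK 293T cells, overnight plating, compound 5 hr at 37 C/5% CO2, then bla substrate 2 hr RT, then CellTiter-Glo 30 min RT.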

[14] = qHTS assay to identify small molecule agonists of the TGF-beta/Smad signaling pathway (AID 1346859; active = well fitted activation curve with a large enough effect in the signal ratio in the repeat runs, not every such curve was filed as active; the % refers to the signal ratio; note: series mostly up to about 77 µM)
Outline: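 Stable Smad binding element-beta-lactamase HEK 293T cells; 5 hr compound exposure at 37 C under 5% CO2; 2 hr room-temperature substrate step; fluorescence excited at 405 nm, collected at 460 nm and 530 nm.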

[15] = target: Thyrotropin-releasing hormone receptor (Homo sapiens) (UniProt P34981); experiment: qHTS assay to identify small molecule antagonists of the thyrotropin-releasing hormone receptor (TRHR) signaling pathway (AID 1346877; active = well fitted inhibition curve with a large enough effect in the repeat runs, not every such curve was filed as active; note: series mostly up to about 51 µM)
Outline: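 TRHR-expressing HEK293 cells loaded with calcium dye for 2 h at 37 C; compounds pre-incubated 5 min at room temperature before TRH challenge at 1 nM final. Intracellular calcium fluorescence read kinetically for 3 min; 15 concentrations in triplicate.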

[16] = target: Estrogen receptor beta (Homo sapiens) (UniProt Q92731); experiment: qHTS assay to identify small molecule antagonists of the estrogen receptor beta (ER-beta) signaling pathway (AID 1259378; active = well fitted inhibition curve with a large enough effect in the signal ratio in the repeat runs, not every such curve was filed as active; the % refers to the signal ratio)
Outline: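 Antagonist mode: compounds added to beta-lactamase reporter HEK293T ER-beta-UAS cells stimulated with E2 (1nM final), 16 hr at 37C. LiveBLAzer B/G FRET substrate, 2 hours room temperature, fluorescence read-out.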

[17] = qHTS assay to identify small molecule agonists of the estrogen receptor beta (ER-beta) signaling pathway - cell viability counter screen (AID 1259380); note: nearly all actives have a fitted effect of over 30% in size
Outline: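 ER-beta-UAS-bla HEK293T cells in medium with 2% charcoal-stripped FBS, pre-incubated 6 hr, then treated 16 hr at 37C. Cytotoxicity read in the same wells by CellTiter-Glo luminescence after 30 min at room temperature.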

[18] = target: Progesterone receptor (Homo sapiens) (UniProt P06401); experiment: qHTS assay to identify small molecule antagonists of the progesterone receptor (PR) signaling pathway (AID 1346795; active = well fitted inhibition curve with a large enough effect in the signal ratio in the repeat runs, not every such curve was filed as active; the % refers to the signal ratio)
Outline: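 Inhibition of R5020-induced (1 nM final) beta-lactamase reporter signal in PR-UAS-bla HEK293T cells was scored by FRET fluorescence after overnight (16 hr) compound treatment.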

[19] = target: Androgen receptor (Homo sapiens) (UniProt P10275); experiment: qHTS assay to identify small molecule agonists of the androgen receptor (AR) signaling pathway in the presence of an antagonist (AID 1259381; calls by dose curve; note: nearly all actives have a fitted effect of over 15% in size)
Outline: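 MDA-kb2 cells carrying MMTV-luciferase (AR/GR responsive), 3,000 cells/well, co-treated with 3.0 uM nilutamide final. Compounds at 15 concentrations, 16 hr at 37C without CO2. Luciferase luminescence read after 30 min with ONE-Glo.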

[20] = qHTS assay to identify small molecule antagonists of the sonic hedgehog signaling (Shh) pathway (AID 1259369; calls by dose curve; note: nearly all actives have a fitted effect of over 45% in size)
Outline: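 NIH/3T3-derived Gli1-Luc reporter cells plated 4 h, dosed with compound, then stimulated with conditioned medium for 24 h at 37 C. Firefly luciferase luminescence read after 30 min with detection reagent at room temperature.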
% is set by controls: 0 for no effect and ±100 for the full control effect.

Sequence of Thyrotropin receptor (Homo sapiens) (P16473 whole entry, looked up): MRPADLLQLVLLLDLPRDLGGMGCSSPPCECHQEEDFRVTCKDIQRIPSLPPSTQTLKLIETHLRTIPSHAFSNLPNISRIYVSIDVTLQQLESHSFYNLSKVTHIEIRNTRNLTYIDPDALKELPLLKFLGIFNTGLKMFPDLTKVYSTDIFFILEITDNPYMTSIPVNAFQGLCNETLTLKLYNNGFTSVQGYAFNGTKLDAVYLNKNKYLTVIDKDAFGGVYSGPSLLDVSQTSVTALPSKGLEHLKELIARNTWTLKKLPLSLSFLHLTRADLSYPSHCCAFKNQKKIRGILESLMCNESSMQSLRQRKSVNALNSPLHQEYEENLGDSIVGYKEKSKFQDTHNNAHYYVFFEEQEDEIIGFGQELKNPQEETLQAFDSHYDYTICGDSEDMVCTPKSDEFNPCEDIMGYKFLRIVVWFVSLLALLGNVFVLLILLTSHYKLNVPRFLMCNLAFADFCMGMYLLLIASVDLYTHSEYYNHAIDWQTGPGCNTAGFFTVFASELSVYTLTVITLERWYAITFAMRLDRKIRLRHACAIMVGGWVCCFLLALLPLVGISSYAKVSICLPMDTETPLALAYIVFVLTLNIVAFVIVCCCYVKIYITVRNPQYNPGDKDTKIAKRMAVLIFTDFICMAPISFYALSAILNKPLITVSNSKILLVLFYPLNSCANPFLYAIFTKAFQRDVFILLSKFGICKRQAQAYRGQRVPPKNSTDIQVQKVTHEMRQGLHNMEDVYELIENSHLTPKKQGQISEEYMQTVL
Sequence of Progesterone receptor (Homo sapiens) (P06401 whole entry, looked up): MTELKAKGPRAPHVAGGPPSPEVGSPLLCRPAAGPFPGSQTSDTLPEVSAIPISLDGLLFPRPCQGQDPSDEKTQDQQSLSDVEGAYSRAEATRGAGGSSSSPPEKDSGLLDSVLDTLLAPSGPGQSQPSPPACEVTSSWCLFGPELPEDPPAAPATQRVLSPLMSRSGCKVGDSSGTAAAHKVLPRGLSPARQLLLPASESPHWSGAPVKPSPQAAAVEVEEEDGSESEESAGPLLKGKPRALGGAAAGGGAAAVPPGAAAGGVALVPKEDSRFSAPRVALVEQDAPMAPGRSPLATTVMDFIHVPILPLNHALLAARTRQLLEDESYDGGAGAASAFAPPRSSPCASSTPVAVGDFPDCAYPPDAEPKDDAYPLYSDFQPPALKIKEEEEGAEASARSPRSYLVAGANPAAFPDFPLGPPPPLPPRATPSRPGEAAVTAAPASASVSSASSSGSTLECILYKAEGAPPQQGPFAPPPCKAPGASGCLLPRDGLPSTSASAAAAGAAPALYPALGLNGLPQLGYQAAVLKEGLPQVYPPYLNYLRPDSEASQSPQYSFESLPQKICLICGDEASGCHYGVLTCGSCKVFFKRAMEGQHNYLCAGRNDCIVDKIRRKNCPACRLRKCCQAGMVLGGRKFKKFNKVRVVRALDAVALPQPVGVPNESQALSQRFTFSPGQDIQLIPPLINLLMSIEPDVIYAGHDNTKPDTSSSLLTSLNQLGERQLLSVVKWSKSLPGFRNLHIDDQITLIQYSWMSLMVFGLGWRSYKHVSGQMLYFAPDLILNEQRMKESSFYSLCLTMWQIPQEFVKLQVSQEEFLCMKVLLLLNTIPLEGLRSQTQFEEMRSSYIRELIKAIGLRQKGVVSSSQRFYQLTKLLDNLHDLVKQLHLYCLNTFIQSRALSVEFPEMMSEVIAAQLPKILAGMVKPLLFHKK
Sequence of Thyrotropin-releasing hormone receptor (Homo sapiens) (P34981 whole entry, looked up): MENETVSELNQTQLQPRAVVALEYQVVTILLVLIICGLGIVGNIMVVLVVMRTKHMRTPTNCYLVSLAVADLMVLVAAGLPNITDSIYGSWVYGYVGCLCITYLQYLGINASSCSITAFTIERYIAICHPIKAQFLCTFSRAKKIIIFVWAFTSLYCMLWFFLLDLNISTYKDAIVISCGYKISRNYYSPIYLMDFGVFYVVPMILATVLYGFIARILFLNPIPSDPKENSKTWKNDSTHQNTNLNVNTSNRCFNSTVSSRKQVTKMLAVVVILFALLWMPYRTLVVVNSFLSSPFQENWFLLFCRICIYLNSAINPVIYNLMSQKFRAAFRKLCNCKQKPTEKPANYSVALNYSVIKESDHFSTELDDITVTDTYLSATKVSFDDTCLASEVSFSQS
Sequence of Estrogen receptor beta (Homo sapiens) (Q92731 whole entry, looked up): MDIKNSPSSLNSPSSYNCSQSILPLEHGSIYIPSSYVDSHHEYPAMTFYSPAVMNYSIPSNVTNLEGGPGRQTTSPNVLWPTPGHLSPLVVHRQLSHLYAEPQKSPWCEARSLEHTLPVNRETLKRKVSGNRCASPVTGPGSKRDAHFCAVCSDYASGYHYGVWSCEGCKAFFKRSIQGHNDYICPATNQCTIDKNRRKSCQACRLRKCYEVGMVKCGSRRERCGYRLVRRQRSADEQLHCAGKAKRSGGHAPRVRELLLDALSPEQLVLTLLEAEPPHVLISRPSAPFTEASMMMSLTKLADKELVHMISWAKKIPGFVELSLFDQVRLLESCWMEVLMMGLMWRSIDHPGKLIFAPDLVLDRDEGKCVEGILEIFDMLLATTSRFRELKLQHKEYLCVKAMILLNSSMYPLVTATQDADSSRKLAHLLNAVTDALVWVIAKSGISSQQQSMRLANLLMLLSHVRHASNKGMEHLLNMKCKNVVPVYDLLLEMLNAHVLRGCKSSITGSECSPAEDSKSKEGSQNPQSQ
Sequence of Estrogen receptor (Homo sapiens) (P03372 whole entry, looked up): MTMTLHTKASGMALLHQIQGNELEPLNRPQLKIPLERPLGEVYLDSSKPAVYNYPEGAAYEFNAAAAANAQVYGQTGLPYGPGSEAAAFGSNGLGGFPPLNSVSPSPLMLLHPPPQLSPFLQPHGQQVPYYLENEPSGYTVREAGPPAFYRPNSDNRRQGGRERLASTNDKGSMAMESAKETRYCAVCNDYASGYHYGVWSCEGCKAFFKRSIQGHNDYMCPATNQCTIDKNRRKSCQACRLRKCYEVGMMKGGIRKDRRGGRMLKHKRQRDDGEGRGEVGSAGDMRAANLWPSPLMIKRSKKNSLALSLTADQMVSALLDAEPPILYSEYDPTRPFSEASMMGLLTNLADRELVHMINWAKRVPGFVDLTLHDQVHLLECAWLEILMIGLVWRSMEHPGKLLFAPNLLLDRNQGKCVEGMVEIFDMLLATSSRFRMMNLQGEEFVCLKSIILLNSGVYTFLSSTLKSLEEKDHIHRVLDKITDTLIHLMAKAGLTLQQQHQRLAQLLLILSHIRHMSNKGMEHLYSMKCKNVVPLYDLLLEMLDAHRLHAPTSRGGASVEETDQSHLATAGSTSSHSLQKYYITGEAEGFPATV
Sequence of Androgen receptor (Homo sapiens) (P10275 whole entry, looked up): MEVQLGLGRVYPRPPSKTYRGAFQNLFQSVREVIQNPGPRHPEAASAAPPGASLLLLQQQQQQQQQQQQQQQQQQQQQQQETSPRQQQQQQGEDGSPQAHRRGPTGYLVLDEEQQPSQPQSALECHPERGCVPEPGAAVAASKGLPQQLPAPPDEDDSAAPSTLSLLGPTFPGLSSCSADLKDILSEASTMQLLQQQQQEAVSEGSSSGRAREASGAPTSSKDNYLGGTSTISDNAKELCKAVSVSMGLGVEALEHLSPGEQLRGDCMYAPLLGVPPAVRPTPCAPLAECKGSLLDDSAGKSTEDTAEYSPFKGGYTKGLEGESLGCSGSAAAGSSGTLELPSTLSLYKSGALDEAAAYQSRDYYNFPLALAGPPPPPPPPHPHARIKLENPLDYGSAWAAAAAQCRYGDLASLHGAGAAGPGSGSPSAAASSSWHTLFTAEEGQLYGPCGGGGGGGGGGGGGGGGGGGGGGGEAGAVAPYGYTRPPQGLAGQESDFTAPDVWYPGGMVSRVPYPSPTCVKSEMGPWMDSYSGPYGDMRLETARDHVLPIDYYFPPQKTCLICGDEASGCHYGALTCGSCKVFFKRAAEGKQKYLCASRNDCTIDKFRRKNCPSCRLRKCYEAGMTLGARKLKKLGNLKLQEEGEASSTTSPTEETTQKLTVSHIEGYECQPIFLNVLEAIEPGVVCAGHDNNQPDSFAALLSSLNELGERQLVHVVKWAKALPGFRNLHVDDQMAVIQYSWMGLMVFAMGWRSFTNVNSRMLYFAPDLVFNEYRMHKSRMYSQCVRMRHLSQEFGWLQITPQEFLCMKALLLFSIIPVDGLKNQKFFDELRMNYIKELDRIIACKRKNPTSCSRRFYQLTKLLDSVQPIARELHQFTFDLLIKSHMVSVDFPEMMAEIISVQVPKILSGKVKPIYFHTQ

CCn1cc(C(=O)O)c(=O)c2cc(F)c(N3CCN(C)CC3)cc21
inactive: activity change [1] -0.335% [at 18.9 µM, stronger effect = higher value] | activation [2] 2.22% [at 19 µM] | activity change, negative = cytotoxicity [3] 3.8% [at 19 µM] | activity change, negative = cytotoxicity [4] 0.879% [at 19 µM] | activation [5] 1.75% [at 19 µM] | cAMP activity change [6] -4.11% [at 18.9 µM] | activity change, negative = inhibition [7] 0.775% [at 19 µM] | activity change, negative = cytotoxicity [8] 0.853% [at 19 µM] | activation [9] -0.0581% [at 19 µM] | activity change, negative = cytotoxicity [10] 0.0653% [at 18.9 µM] | activity change, negative = cytotoxicity [11] -1.41% [at 19 µM] | viability change, negative = cytotoxic [12] 3.51% [at 15.8 µM] | activity change, negative = cytotoxicity [13] -2.92% [at 15.8 µM] | activation [14] 0.23% [at 15.8 µM] | activity, negative = inhibition [15] 2.2% [at 10.5 µM]

CCCCCCCCC=O
inactive: Potency [1] | outcome [2] | Potency [16] | Potency [3] | Potency [17] | Potency [4] | outcome [6] | Potency [7] | Potency [18] | outcome [13]

Cc1ccc(N)cc1[N+](=O)[O-]
inactive: Potency [1] | Potency [3] | Potency [17] | Potency [19] | Potency [4] | outcome [6] | Potency [7] | Potency [18] | Potency [11] | outcome [12] | outcome [13] | outcome [14] | outcome [15]

CCOC(=O)Cn1c(=O)sc2cccc(Cl)c21
inactive: Potency [1] | outcome [2] | Potency [16] | Potency [3] | Potency [4] | Potency [5] | outcome [6] | Potency [7] | outcome [8] | Potency [9] | Potency [10] | Potency [11] | outcome [13] | outcome [14] | outcome [15]

CCn1c(=O)c2c(nc(/C=C/c3ccc(OC)c(OC)c3)n2C)n(CC)c1=O
inactive: Potency [1] | Potency [3] | Potency [4] | outcome [6] | outcome [8] | Potency [9] | Potency [18] | outcome [12] | outcome [13] | outcome [14] | outcome [15]

CC(=O)c1ccc(C)cc1
inactive: Potency [1] | Potency [3] | Potency [17] | Potency [4] | Potency [5] | outcome [6] | Potency [7] | outcome [8] | Potency [9] | Potency [18] | Potency [11] | outcome [12] | outcome [13] | outcome [14] | outcome [15]

O=S(=O)(c1cccc2cnccc12)N1CCCNCC1
inactive: Potency [1] | outcome [2] | Potency [16] | Potency [3] | Potency [4] | Potency [5] | outcome [6] | Potency [7] | outcome [8] | Potency [9] | Potency [11] | outcome [12] | outcome [13] | outcome [14] | outcome [15]

Cc1ccc(Nc2ccc(O)c3c2C(=O)c2ccccc2C3=O)cc1
inactive: Potency [1] | Potency [20] | Potency [17] | Potency [4] | Potency [5] | outcome [8] | Potency [9] | Potency [18] | Potency [10] | outcome [12] | outcome [13] | outcome [14] | outcome [15]

[O-][N+](=Nc1ccccc1)c1ccccc1
inactive: Potency [20] | outcome [2] | Potency [16] | Potency [3] | Potency [17] | Potency [4] | Potency [5] | outcome [6] | outcome [8] | Potency [9] | Potency [18] | Potency [10] | Potency [11] | outcome [12] | outcome [13] | outcome [14] | outcome [15]

CCCCCCCCCCCCI
inactive: Potency [1] | Potency [3] | Potency [4] | outcome [6] | Potency [7] | outcome [8] | Potency [9] | Potency [18] | Potency [10] | Potency [11] | outcome [12] | outcome [13] | outcome [14] | outcome [15]

C=C(C)[C@@H]1CCC2=CC(=O)C[C@@H](C)[C@]2(C)C1
inactive: Potency [1] | Potency [16] | Potency [3] | Potency [17] | Potency [4] | Potency [5] | outcome [6] | Potency [7] | outcome [8] | Potency [9] | Potency [11] | outcome [12] | outcome [13] | outcome [14]

OCC(O)[C@@H](O)[C@H](O)[C@H](O)CO[C@H]1O[C@H](CO)[C@@H](O)[C@H](O)[C@H]1O (stereo partly specified)
inactive: Potency [1] | outcome [2] | Potency [16] | Potency [3] | Potency [4] | outcome [6] | Potency [7] | outcome [8] | Potency [9] | Potency [18] | Potency [11] | outcome [13] | outcome [14] | outcome [15]

C#CC(O)C(CC)CCCC (stereo unspecified)
inactive: Potency [1] | outcome [2] | Potency [16] | Potency [3] | Potency [17] | Potency [19] | outcome [6] | Potency [7] | outcome [8] | Potency [9] | Potency [18] | Potency [11] | outcome [12] | outcome [13] | outcome [14] | outcome [15]

CC(C)CCCC(C)CCCC(C)CCCCC(C)CCCC(C)CCCC(C)C (stereo unspecified)
inactive: Potency [1] | Potency [20] | Potency [3] | outcome [6] | Potency [7] | outcome [8] | Potency [18] | Potency [10] | Potency [11] | outcome [12] | outcome [13] | outcome [14]

NC(CS)C(=O)O (stereo unspecified)
inactive: Potency [1] | Potency [3] | Potency [17] | outcome [6] | Potency [7] | outcome [8] | Potency [9] | Potency [18] | Potency [10] | Potency [11] | outcome [13] | outcome [14]
